In PubChem BioAssay (NCI) one finds growth data, which are given here for ten molecules.

Experiment in all cases: NCI-60 one-dose screen, 48 h (100 = growth as untreated, 0 = no growth, -100 = all killed)
In one experiment the test system is HCT-15 colon. The settings on record: 10 µM unless noted.
The subject of the next experiment is SNB-19 CNS. The settings on record: 10 µM unless noted.
The test system of the next experiment is PC-3 prostate. The settings on record: 10 µM unless noted.
The next experiment relates to SK-MEL-5 melanoma. The settings on record: 10 µM unless noted.
The subject of a further experiment is UACC-62 melanoma. The settings on record: 10 µM unless noted.
The next experiment has as its system LOX IMVI melanoma. The settings on record: 10 µM unless noted.
A further experiment relates to SK-MEL-28 melanoma. The note with it: 10 µM unless noted.
A further experiment concerns EKVX NSCLC. The note with it: 10 µM unless noted.
Another experiment has as its system SN12C renal. The settings on record: 10 µM unless noted.
A further experiment deals with UO-31 renal. The settings on record: 10 µM unless noted.
The test system of the next experiment is TK-10 renal. The note with it: 10 µM unless noted.
The subject of a further experiment is ACHN renal. The note with it: 10 µM unless noted.
The subject of another experiment is CAKI-1 renal. The settings on record: 10 µM unless noted.
A further experiment relates to A498 renal. The settings on record: 10 µM unless noted.
For another experiment, the system named is MOLT-4 leukemia. The settings on record: 10 µM unless noted.
Another experiment concerns U251 CNS. The settings on record: 10 µM unless noted.
The next experiment has as its system SK-MEL-2 melanoma. The note with it: 10 µM unless noted.
The next experiment concerns CCRF-CEM leukemia. The settings on record: 10 µM unless noted.
Another experiment relates to HT29 colon. The note with it: 10 µM unless noted.
A further experiment has as its system SNB-75 CNS. The settings on record: 10 µM.

The structures appear in SMILES notation. Compounds without any hit were thinned out: in the full panel of roughly 83,000, 20% have a hit.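 Single-dose data. Exposure time 48 hours. Values below 10 considered active.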 A number with no mark means an inactive call. Activity calls are given as the source filed them.

In the case of `CC1=C(C#N)C(=O)NC(C)C1` (centres undefined), the growth in the experiment with HCT-15 colon is 101%; with SNB-19 CNS it was 103%; in the experiment with PC-3 prostate, 94.9%; with SK-MEL-5 melanoma, 105%; in the experiment with UACC-62 melanoma it was 104%; in the experiment with LOX IMVI melanoma, 90.4%. Besides, the growth in the experiment on SK-MEL-28 melanoma is 101%; with EKVX NSCLC, 105%; in the experiment with SN12C renal, 99.9%; in the experiment on UO-31 renal, 94.9%; in the experiment on TK-10 renal, 106%; in the experiment on ACHN renal it was 102%. Moreover, the growth in the experiment with CAKI-1 renal was 103%; in the experiment with A498 renal it was 104%; in the experiment with MOLT-4 leukemia it was 116%.

Consider `CCCCCCCCN(CCCCCCCC)CCCCCCNc1cc(OC)cc2cccnc12`, for which the growth is 109% with HCT-15 colon; 94.1% with SNB-19 CNS; 84.9% in the experiment with U251 CNS; 67.2% in the experiment on PC-3 prostate; 103% in the experiment on SK-MEL-5 melanoma; 110% in the experiment with UACC-62 melanoma. The growth was 32.3% with LOX IMVI melanoma; 106% in the experiment with SK-MEL-28 melanoma; 105% in the experiment on SK-MEL-2 melanoma; 87.4% in the experiment on EKVX NSCLC; 63.4% in the experiment with SN12C renal; 55.2% in the experiment on UO-31 renal. Also, the growth was 118% with TK-10 renal; 91.4% in the experiment with ACHN renal; 72% with CAKI-1 renal; 110% in the experiment with A498 renal; -59% (active) in the experiment on CCRF-CEM leukemia; 50% in the experiment with MOLT-4 leukemia.

`Cc1ccc(S(=O)(=O)NCCNc2nccc(-c3c(-c4ccc(O)cc4)nc4sccn34)n2)cc1`: the growth in the experiment on HCT-15 colon is 99.1%; in the experiment on SNB-19 CNS it was 113%; with U251 CNS, 104%; in the experiment on PC-3 prostate it was 86.5%; with SK-MEL-5 melanoma it was 94.5%; in the experiment with UACC-62 melanoma it was 91.4%. In addition, the growth with LOX IMVI melanoma is 95.7%; in the experiment on SK-MEL-28 melanoma it was 114%; in the experiment with SK-MEL-2 melanoma, 114%; in the experiment with SN12C renal, 93.3%; in the experiment with UO-31 renal, 84%; with TK-10 renal, 121%. The growth in the experiment with ACHN renal is 93%; in the experiment with CAKI-1 renal, 98.2%; in the experiment with A498 renal, 104%; in the experiment with CCRF-CEM leukemia, 86.8%; in the experiment with MOLT-4 leukemia, 59%.

Turning to `Nc1cccc(Cl)c1N`, the growth in the experiment on HCT-15 colon is 96.5%; with SNB-19 CNS, 116%; with U251 CNS, 110%; in the experiment with PC-3 prostate, 90.8%; with SK-MEL-5 melanoma, 104%; in the experiment with UACC-62 melanoma, 108%. Further, the growth in the experiment with LOX IMVI melanoma is 86.6%; in the experiment on SK-MEL-28 melanoma, 119%; in the experiment on EKVX NSCLC it was 92%; with SN12C renal, 112%; in the experiment with UO-31 renal, 71.2%; in the experiment on TK-10 renal it was 93%. For the same molecule, the growth in the experiment with ACHN renal is 90.4%; in the experiment with CAKI-1 renal it was 96.4%; in the experiment on A498 renal, 114%; in the experiment with CCRF-CEM leukemia, 71%; in the experiment with MOLT-4 leukemia it was 93.1%.

For the molecule `O=C1c2c(c3c4ccccc4n(CCCCCCBr)c3c3[nH]c4ccccc4c23)C(=O)N1O`, the growth in the experiment on HCT-15 colon is 7.75% (active); in the experiment on SNB-19 CNS, 24.2%; with PC-3 prostate, 4.24% (active); with SK-MEL-5 melanoma, -69.5% (active); in the experiment on LOX IMVI melanoma, -70.2% (active); with SK-MEL-2 melanoma, -19.4% (active). The growth with EKVX NSCLC was 19.8%; in the experiment on SN12C renal, 8.36% (active); in the experiment with UO-31 renal, 0.628% (active); in the experiment with TK-10 renal, 18.1%; with ACHN renal, 4.33% (active); in the experiment with CAKI-1 renal, -23.7% (active). Further, the values for the growth in the experiment on A498 renal, in the experiment on CCRF-CEM leukemia and in the experiment with MOLT-4 leukemia were -9.63% (active), 3.53% (active) and 0.344% (active), respectively.

Consider `Cc1ccc(C(=O)C2=Cc3cc4ccccc4n3Cc3cnnn32)cc1`, for which the growth was 107% in the experiment with HCT-15 colon; 93% in the experiment with SNB-19 CNS; 100% in the experiment on U251 CNS; 87.7% in the experiment on PC-3 prostate; 93.5% in the experiment with SK-MEL-5 melanoma; 85.1% in the experiment on UACC-62 melanoma. For the same molecule, the growth with LOX IMVI melanoma is 110%; in the experiment on SK-MEL-28 melanoma it was 102%; in the experiment on SK-MEL-2 melanoma, 94.4%; in the experiment on EKVX NSCLC it was 107%; with SN12C renal it was 94.5%; in the experiment on UO-31 renal, 95.8%. Further, the growth was 94.9% with TK-10 renal; 109% with ACHN renal; 101% in the experiment on CAKI-1 renal; 107% in the experiment on A498 renal; 103% with CCRF-CEM leukemia; 101% in the experiment on MOLT-4 leukemia.

On to `CCc1cnc(=S)n(-c2ccccc2)c1`, for which the growth in the experiment on HCT-15 colon is 103%; with SNB-19 CNS, 107%; in the experiment with U251 CNS it was 117%; with PC-3 prostate, 98.7%; in the experiment on SK-MEL-5 melanoma, 117%; with UACC-62 melanoma, 109%. The growth in the experiment on LOX IMVI melanoma was 95.4%; in the experiment with SK-MEL-28 melanoma, 114%; in the experiment with SN12C renal, 103%; with UO-31 renal, 97%; in the experiment with TK-10 renal, 122%; in the experiment on ACHN renal, 99.6%. For the same molecule, the growth in the experiment on A498 renal was 117%; in the experiment with CCRF-CEM leukemia, 129%.

On to `COc1cc(C2CC(c3ccc4c(c3)OCO4)=NN2C(C)=O)cc(OC)c1OC` (centres undefined), for which the growth in the experiment with HCT-15 colon is 40.4%; in the experiment with U251 CNS it was 28.2%; in the experiment with PC-3 prostate, 43.8%; with SK-MEL-5 melanoma, 11.7%; with UACC-62 melanoma, 46.2%; in the experiment on LOX IMVI melanoma it was 35.7%. The growth with SK-MEL-28 melanoma is 52.7%; in the experiment on SK-MEL-2 melanoma, 28.5%; in the experiment with EKVX NSCLC, 38.7%; in the experiment with SN12C renal it was 46.3%; in the experiment with TK-10 renal, 38.2%; in the experiment with CAKI-1 renal it was 2.4% (active). Also, the values for the growth in the experiment with A498 renal, with CCRF-CEM leukemia and in the experiment on MOLT-4 leukemia were 28.8%, 16% and 36%, respectively.

Take `CCN(CC)c1ccc(C(=N)c2ccc(N(CC)CC)cc2)cc1`: the growth with HT29 colon is -10.5% (active); with SNB-75 CNS it was -34.3% (active); in the experiment on SNB-19 CNS it was 4.23% (active); in the experiment on PC-3 prostate, 3.06% (active); in the experiment on SK-MEL-5 melanoma, -100% (active); in the experiment on UACC-62 melanoma, -64.6% (active). Moreover, the growth in the experiment with SK-MEL-28 melanoma is -39.9% (active); in the experiment on SK-MEL-2 melanoma it was -66.6% (active); in the experiment with EKVX NSCLC it was 12.4%; with SN12C renal it was 0.751% (active); with UO-31 renal it was -33.6% (active); with TK-10 renal, 10%. The growth in the experiment on CAKI-1 renal is -9.36% (active); in the experiment with A498 renal, -44.3% (active); in the experiment on CCRF-CEM leukemia, 12.1%; in the experiment on MOLT-4 leukemia it was -23.5% (active).

As to `CC(C)(C)N1CCC1C(N)=O` (centres undefined), the growth in the experiment with HT29 colon was 109%; in the experiment on SNB-75 CNS, 89.3%; in the experiment with SNB-19 CNS it was 99.4%; in the experiment on PC-3 prostate, 95.3%; in the experiment with UACC-62 melanoma, 91.5%; in the experiment on SK-MEL-2 melanoma it was 159%. Also, the growth was 92.2% in the experiment on EKVX NSCLC; 104% in the experiment on SN12C renal; 131% in the experiment with UO-31 renal; 91.8% with TK-10 renal; 83% with CAKI-1 renal; 136% with A498 renal. Besides, the growth with CCRF-CEM leukemia was 93%; in the experiment with MOLT-4 leukemia it was 120%.
